# High-throughput results from PubChem.
# GLP1R inv ag = inverse agonists of human GLP-1 receptor. P43220. HEK293 GLP-1R CRE-luciferase, luminescence, 24 h; GLP-1R form is constitutively active. Potency, µM (top dose mostly 38.3 µM), most hits filed as inhibitors. 410,000 compounds, 1.6% hits. AID 624417; note: nearly all actives have a fitted effect of over 55% in size
# Target sequence (P43220 whole entry, looked up): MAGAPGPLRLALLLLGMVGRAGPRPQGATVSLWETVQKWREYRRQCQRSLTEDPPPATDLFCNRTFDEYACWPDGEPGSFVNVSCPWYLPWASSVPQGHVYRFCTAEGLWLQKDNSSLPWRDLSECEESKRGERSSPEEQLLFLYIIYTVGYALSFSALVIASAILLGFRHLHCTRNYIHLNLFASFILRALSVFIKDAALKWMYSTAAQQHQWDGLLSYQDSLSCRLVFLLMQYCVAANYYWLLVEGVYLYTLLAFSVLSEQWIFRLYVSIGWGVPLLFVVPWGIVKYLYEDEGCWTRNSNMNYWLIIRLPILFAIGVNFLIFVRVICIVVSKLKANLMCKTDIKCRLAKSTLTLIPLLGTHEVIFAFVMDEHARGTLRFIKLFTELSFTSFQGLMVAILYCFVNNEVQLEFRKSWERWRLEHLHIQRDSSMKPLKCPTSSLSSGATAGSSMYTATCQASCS
#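 GLP-1R inverse agonism mode: basal reporter luminescence in engineered HEK293 cells measured after one day of compound exposure at 37 deg C, with a 12 min room-temperature detection step.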
# HEK293 tox = cytotoxic in the GLP-1 receptor inverse agonist counter-screen | Potency, µM (highest dose often 38.3 µM), actives largely listed as inhibitors | AID 624418 | HEK293 cAMP-luciferase reporter cells, luminescence, 24 h | 410,000 compounds, 0.13% hits;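 note: loss of luciferase light is scored as toxicity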
#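 Luminescence readout: signal drop marks cytotoxicity. Plated cells grew 12 h at 37 °C, 5% CO2, received 23 nL compound for 24 h, then got luciferase reagent, read after 12 min at RT.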
# RORgamma inh = blocks mouse ROR gamma transcriptional activity. P51450. Drosophila S2 Gal4-RORgamma UAS-luciferase reporter, 20 h. Potency, µM (series often up to 53.6 µM), actives largely listed as inhibitors. 310,000 compounds, 5.4% hits. AID 2551; note: nearly all actives have a fitted effect of over 60% in size
#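 Compounds are pin-transferred onto Drosophila Schneider cells expressing a copper-inducible Gal4–ROR gamma transactivation domain fusion. After 1 hr, copper sulfate is added to 700 uM final; luciferase is read 20 hr later.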
# Gal4-VP16 FLuc = inhibits Gal4-VP16 luciferase reporter, ROR gamma counter-screen | Drosophila S2 Gal4-VP16 UAS-luciferase, luminescence, 20 h | Potency, µM (highest dose often 53.6 µM), hits mostly inhibitors | 310,000 compounds, 3.5% hits;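 note: Gal4-VP16 expression switched on by copper sulfate through the metallothionein promoter; nearly all actives have a fitted effect of over 50% in size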
# GLP1R ag = agonists of human GLP-1 receptor | P43220 | HEK293 GLP-1R CRE-luciferase, luminescence, 4-6 h; cells express a hypersensitive GLP-1R form | Potency, µM (series often up to 45.6 µM), usual class: activators | 380,000 compounds, 0.007% hits
# Hits are given with their value; 0 = inactive; ? = inconclusive; - = no result given; [ ] = dose if it differs, or a comment. In the library only some 5.9% were active in any assay of this set; here they are far more common. Calls come from the whole dose curve; as a rule, active = well fitted curve in the direction sought with a large enough effect; inconclusive = small, poorly fitted or top-dose-only effect, or another doubt; inactive = no such curve, though single readings can be large; an effect the other way counts as inactive or inconclusive.
SMILES,GLP1R inv ag,HEK293 tox,RORgamma inh,Gal4-VP16 FLuc,GLP1R ag
CCCCNS(=O)(=O)c1ccc(C)c(-c2nnc3c4ccccc4c(C)nn23)c1,0,0,-,-,-
Cc1ccc(SCc2cc(=O)[nH]c(Nc3nc(C)c4ccc(C)cc4n3)n2)cc1,0,0,0,0,0
Cc1ccc2cccc(NC(=O)C(C)Oc3ccc(Cl)cc3Cl)c2n1 (centres undefined),0,0,-,-,-
N#Cc1c(-n2ncnc2-c2ccc(F)cc2)sc2c1CCCCC2,?,0,-,-,-
O=C(COC(=O)c1ccc([N+](=O)[O-])o1)Nc1cccc(S(=O)(=O)N2CCOCC2)c1,0,0,?,7.08µM,0
Cc1ccccc1NC1=NC(=S)N(c2ccccc2)C12CCOC(C)(C)C2 (centres undefined),0,0,6.3µM,18µM,0
CN(C1=C(N2CCOCC2)C(=O)c2ccccc2C1=O)c1ccccc1,10µM,?,14.1µM,0,0
CC(C)CNC(=S)NC(=O)c1ccc(Cl)cc1Cl,?,?,7.08µM,5.62µM,0
Cc1ccc(CNC(=S)NC2CCC(C(C)(C)C)CC2)cc1 (centres undefined),?,0,2.82µM,5.01µM,0
O=C(NC1CC(=O)N(c2ccc(F)cc2)C1)C1CC1 (centres undefined),0,0,-,-,-
O=C1OCCN1C(=O)[C@H]1[C@H](c2ccc(F)cc2)C(c2cccc(Cl)c2)=NN1c1ccc(Br)cc1,8.9µM,0,0,0,0
O=C(CCN1C(=O)/C(=C/c2cccs2)SC1=S)N1CCCCC1,0,0,11.2µM,?,0
Cc1cc(C)cc(NC(=O)C(OC(=O)c2ccc([N+](=O)[O-])o2)c2ccccc2)c1 (centres undefined),0,0,?,0,0
CNC(=O)[C@]1(C)C[C@H]1[C@H](NC(=O)[C@]1(C)C[C@H]1[C@H](NC(=O)[C@]1(C)C[C@H]1[C@H](NC(=O)[C@]1(C)C[C@H]1[C@H](NC(=O)OCc1ccccc1)c1ccccc1)c1ccccc1)c1ccccc1)c1ccccc1,-,-,0,0,-
CCn1c(=S)sc2c(=O)n(CC(=O)Nc3cccc(Cl)c3)c(C)nc21,7.9µM,?,0,0,0
COc1cccc(-c2nnc3n2N=C(c2c(OC)cccc2OC)CS3)c1OC,-,-,0,0,-
C=CCn1c(-c2ccc(Cl)cc2)cnc1SC(C)C(=O)NC(N)=O (centres undefined),?,0,?,0[10 µM],0
O=C(NC(=S)Nc1nc(-c2ccc(Cl)cc2)cs1)c1cccs1,0,0,0.79µM,0,0
Cc1cc(C)c(NC(=O)C2CCN(c3nn4c(=O)cc(C)nc4s3)CC2)c(C)c1,0,0,-,-,-
Cc1cc(C)n(-c2nc3ccccc3[nH]c2=O)n1,0,0,0,0,0
CCOC(=O)c1ccc(N2CCN(c3ccccc3F)CC2)c(NC(=O)Nc2ccccc2)c1,2.5µM,0,0,0,0
COC(=O)c1c(NC(C)=O)sc2c1CCCC2,0,0,0,0,0
COc1ccc(CCNC(=O)CS(=O)Cc2nc(-c3ccc(C)cc3)oc2C)c(OC)c1 (centres undefined),0,0,-,-,-
O=C(NCc1ccc2c(c1)OCO2)c1nc(S(=O)(=O)Cc2ccccc2)ncc1Cl,?,0,?,?,0
Cc1nn(Cc2ccc(Cl)c(Cl)c2)c(C)c1NC(=O)c1cn(-c2ccccc2)nc1-c1ccccc1,10µM,0,0,0,0
SMILES,GLP1R inv ag,HEK293 tox,RORgamma inh,Gal4-VP16 FLuc,GLP1R ag
CCCCN(CCCC)S(=O)(=O)c1ccc(NC(=O)c2ccc([N+](=O)[O-])cc2Cl)cc1,4µM,0,0[10 µM],0,0
C=C1CC[C@@H]2[C@](C)(CO)[C@H](O)CC[C@@]2(C)[C@@H]1C/C=C1/C(=O)OCC1O (some centres undefined),0,0,-,-,0
Cc1oc2cc3c(C(=O)N4CCCCC4)c(C)oc3cc2c1C(=O)N1CCCCC1,0,0,2µM,?,0
COc1cccc(-n2ccnc2SCC(=O)Nc2cccc3ccccc23)c1,?,0,-,-,-
Cc1ccc([N+](=O)[O-])cc1NC(=S)NC(=O)CC(C)(C)C,?,0,6.3µM,22µM,0
CC/C(=N\NC(=O)c1ccc(-c2ccccc2)cc1)C12CC3CC(CC(C3)C1)C2,0,0,22µM,?,0
CCOC(=O)c1cc(-c2ccc(OC)cc2)n(CCC(=O)NCc2ccc(OC)cc2)c1C,0,0,-,-,-
CCOC(=O)c1ccc(NC(=O)c2nc[nH]c2C(=O)N[C@H](C)c2ccccc2)cc1,?,0,2.8µM,7.1µM,0
CC(c1ccncn1)N(C)Cc1nc(Cc2ccccc2F)no1 (centres undefined),0,0,0,0,0
O=C(N/N=C1/C[C@@H](O)[C@@H](O)[C@@H]2[C@@H]3C(=O)N(Cc4ccccc4)C(=O)[C@H]3CC[C@H]12)OCc1ccccc1,-,-,0[10 µM],0[10 µM],-
COc1ccc(Br)cc1CN1C(=O)c2ccccc2C1C(=O)NC1CCCCCC1 (centres undefined),0,0,-,-,-
CC(=O)C(Sc1nc(NC(C)(C)C)nc(N(C)C)n1)C(C)=O,?,0,6.31µM,14.1µM,0
Cc1cc(N2CCN(c3ccccc3)CC2)nc(-n2nc(C)cc2C)n1,0,0,0.28µM,1.3µM,0
CCOC(=O)c1c(C)[nH]c(C(=O)N/N=C\c2ccccc2Cl)c1C,?,?,8.9µM,?,0
FCc1nc2nc(Cl)c(Cl)nc2[nH]1,0,0,-,-,0
CC1CCCC(NC(=O)NC(=O)CCl)C1C (centres undefined),?,0,3.2µM,5µM,0
S=C(NCc1ccc(Cl)cc1)Nc1ccccc1Cl,?,0,13µM,?,0
CCc1nnc(NC(=O)CSc2nc3c([nH]c4ccccc43)c(=O)n2-c2ccc(F)cc2)s1,0,0,-,-,0
Cn1cc(CN2CCCC(C(=O)c3cc(F)ccc3F)C2)c2ccccc21 (centres undefined),?,0,0,0,0
COc1ccc(N2CCN(C(CNC(=O)CC(C)C)c3ccc4c(c3)OCO4)CC2)cc1 (centres undefined),0,0,-,-,-
C[C@H](NC(=O)c1ccco1)C(=O)Nc1nc(-c2ccccn2)cs1,0,0,-,-,0
CCC(C)(C)C1CCC(=NNc2nc3ccccc3[nH]2)CC1 (centres undefined),0,0,11µM,?,0
FC(F)(F)c1ccccc1C1C2=C(Nc3ncnn31)c1ccccc1CCC2 (centres undefined),-,-,0,4.5µM,-
COc1cccc(/C=N/NC(=O)COc2cccc3cccnc23)c1O,?,0,2.2µM,13µM,0
CCCOc1cccc(C(=O)NC(=S)Nc2ccccc2)c1,0,0,8.9µM,?,0
SMILES,GLP1R inv ag,HEK293 tox,RORgamma inh,Gal4-VP16 FLuc,GLP1R ag
CCCNC(=S)NNC(=O)c1cc(-c2cccnc2)nc2ccccc12,0,0,?,0,0
COc1ccc(N2CCN(Cc3nc4c(c(=O)n(C)c(=O)n4C)n3C(C)C)CC2)cc1,0,0,-,-,-
CCOC(=O)c1c(C)n(-c2ccccc2)c2ccc(O)c(CN(C)C)c12,8.9µM,0,0,0,0
COC(=O)c1ccc(-c2ccco2)n1Cc1nc(-c2ccc(OC)c(OC)c2)oc1C,10µM,0,0,0,0
O=C(CN(c1ccc(Cl)c(C(F)(F)F)c1)S(=O)(=O)c1ccccc1)N1CCc2ccccc2C1,?,0,-,-,-
COc1cc(NC(=O)c2cc3c(=O)oc4ccc(C)cc4c3s2)cc(OC)c1OC,0,0,-,-,0
CC(SC1=NCCS1)C(=O)Nc1nnc(-c2ccc(Cl)cc2)s1 (centres undefined),0,0,5µM,8.9µM,0
COC(=O)c1cn[nH]c1NC(=S)Nc1ccc(C)cc1Cl,0,0,2.8µM,3.5µM,0
COc1ccc2nc(N3C(=O)/C(=C/c4ccccc4)NC3=S)sc2c1,0,0,1.41µM,1.41µM,0
